# From PubChem BioAssay
# DT40 TDP1 CPT: DT40-hTDP1 cell growth loss with CPT | chicken DT40 Tdp1-/-;hTDP1 cells + 20 nM CPT, ATP luminescence, 48 h | Potency, µM (series often up to 46.2 µM), without a hit: top-dose activity change, negative = growth inhibition, most hits filed as inhibitors | hit rate 12% among 420,000; note: potency is the fitted concentration of half-maximal effect; nearly all actives have a fitted effect of over 55% in size
#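 Cell growth measured by CellTiter-Glo luminescence after a minimum 48 h, 37 C compound exposure with 20 nM CPT in Tdp1-knockout DT40 cells stably expressing hTDP1, seeded 400/well; qHTS titration format.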
# TDP1 cell noCPT: qHTS for Inhibitors of human tyrosyl-DNA phosphodiesterase 1 (TDP1): qHTS in cells in absence of CPT; DT40 Tdp1-/- hTDP1 cells, no CPT, ATP luminescence, 48 h; Potency, µM (titrated, usually from 46.2 µM), inactives show at the highest dose activity change, negative = growth inhibition, most hits filed as inhibitors; hit rate 15% among 420,000; AID 686978, 2013; note: potency is the fitted concentration of half-maximal effect; nearly all actives have a fitted effect of over 55% in size
#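 Chicken DT40 Tdp1-/- cells stably complemented with human TDP1 were seeded at 400 cells/well with DMSO in place of 20 nM camptothecin. After compound pinning, cells grew at least 48 hr at 37 °C; viability read by CellTiter-Glo luminescence.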
# HT1080-NT tox: kills 2HG-producing HT-1080-NT fibrosarcoma cells. HT-1080-NT fibrosarcoma viability, CellTiter-Glo ATP luminescence, 48 h. Potency, µM (highest dose often 46.1 µM), without a hit: top-dose activity, negative = less viability, most hits filed as cytotoxic. hit rate 1.6% among 360,000;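 note: NT is the 2HG producing partner of a matched IDH1 knockdown line; potency is the fitted concentration of half-maximal effect; 0% = DMSO-treated cells and -100% = media-only wells without cells; nearly all actives have a fitted effect of over 55% in size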
#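 Fibrosarcoma NT cells, 750 per well in 5% FBS RPMI, were exposed to compound for 48 hours. Viability: CellTiter-Glo luminescence.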
# IL1B secr inh: inhibitors of inflammasome signaling (IL-1 beta secretion); THP-1 LPS/ATP IL-1B secretion, AlphaLISA, 16 h; hits give low values; activity change, % at 57.5 µM; hit rate 4.7% among 360,000; AID 743279; in the data active = activity change below about -50%; inconclusive = mostly about -30% to -49%
#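 Secreted IL-1B measured by AlphaLISA bead assay after 16 h compound exposure of THP-1 cells; compounds (final up to 57.5 uM) added 1 h before LPS (250 ng/mL) and ATP (1.25 mM) stimulation; lower signal means less secretion.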
# HT1080 IDH1KD tx: HT-1080 IDH1 knockdown cell toxicity (counter line); Potency, µM (top dose mostly 46.1 µM), without a hit: at the top dose activity, negative = toxicity, most hits filed as cytotoxic; hit rate 2% among 360,000; AID 686971; HT-1080 IDH1 knockdown viability, ATP luminescence, 48 h;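 note: potency is the fitted concentration of half-maximal effect; 0% = DMSO wells and -100% = cell-free medium wells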
#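 Assay cells: HT-1080 with IDH1 knockdown, 750 per well, RPMI/5% FBS. Exposure: 48 h at 37 °C following 2 h pre-incubation. Read: CellTiter-Glo luminescence; fitted concentration-response, curve class assigned.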
# ALOX12 inh: ALOX12 (human) lipoxygenase inhibition; hit rate 1.1% among 580,000; purified 12hLO, xylenol orange hydroperoxide absorbance; P18054; Potency, µM (titrated, usually from 108 µM), for the others: top-dose activity change, negative = inhibition, hits mostly inhibitors; AID 1671190; note: potency is the fitted concentration of half-maximal effect
# Target sequence (P18054 whole entry, looked up): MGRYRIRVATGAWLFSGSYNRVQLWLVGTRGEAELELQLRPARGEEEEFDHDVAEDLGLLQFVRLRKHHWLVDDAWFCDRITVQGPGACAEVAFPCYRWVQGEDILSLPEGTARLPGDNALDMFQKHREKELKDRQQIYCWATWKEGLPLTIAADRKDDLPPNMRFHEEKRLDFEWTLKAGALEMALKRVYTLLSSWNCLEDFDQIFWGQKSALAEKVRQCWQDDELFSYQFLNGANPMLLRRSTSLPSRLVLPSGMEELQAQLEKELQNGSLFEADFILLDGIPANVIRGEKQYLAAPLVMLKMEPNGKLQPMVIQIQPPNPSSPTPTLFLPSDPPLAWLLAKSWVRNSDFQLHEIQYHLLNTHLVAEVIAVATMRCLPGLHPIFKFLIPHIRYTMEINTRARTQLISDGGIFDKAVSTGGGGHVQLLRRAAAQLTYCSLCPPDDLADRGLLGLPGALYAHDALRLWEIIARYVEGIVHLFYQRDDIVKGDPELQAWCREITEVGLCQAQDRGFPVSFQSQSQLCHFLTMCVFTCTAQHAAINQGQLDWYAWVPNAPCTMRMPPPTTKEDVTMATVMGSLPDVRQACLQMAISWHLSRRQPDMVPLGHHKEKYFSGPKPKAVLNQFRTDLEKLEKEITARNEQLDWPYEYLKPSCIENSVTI
#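 Purified human 12hLO (150 nM final) in 25 mM Hepes, 0.01% Triton X-100, pH 7.0 was preincubated 15 min at room temperature with compound. Then 40 uM arachidonic acid was added, 30 min. Hydroperoxide was read by Fe-XO absorbance ratio 573/405 nm.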
# Starred values were filed as active, the others as inactive; i = inactive; u = inconclusive; x = no result shown; [ ] = dose if it differs, or a comment. This is one part of a sample in which hits are shown more often than they occur. Unless noted, calls come from the whole dose curve; as a rule, active = well fitted curve in the direction sought with a large enough effect; inconclusive = small, poorly fitted or top-dose-only effect, or another doubt; inactive = no such curve, though single readings can be large; an effect the other way counts as inactive or inconclusive. Unless noted, % is set by controls: 0 for no effect and ±100 for the full control effect.
SMILES,DT40 TDP1 CPT,TDP1 cell noCPT,HT1080-NT tox,IL1B secr inh,HT1080 IDH1KD tx,ALOX12 inh
OCC1CCCC(n2cnc3c(=S)nc[nH]c32)O1 (stereo unspecified),6%,4%,2%,33,3%,u
COC(=O)c1ccc(NC(=O)Nc2ccc(F)cc2F)cc1,8.2µM*,6.5µM*,3%,-53*,-2%,-5%
CC(=O)NC1(C)CCN(Cc2cnc(-c3cccc(F)c3)s2)CC1,x,x,x,x,x,50µM*
C=C(C)C1Cc2c(C)nn(-c3nc(C)cc(C)n3)c2C1 (stereo unspecified),2.3µM*,4.6µM*,-10%,-11,-27%,u
COc1ccc(-c2noc(N3CCC(C(=O)N(C)c4ccccc4)CC3)n2)cc1,u,29µM*,-11%,-3,-5%,19%
CCCC1CCC(c2ccc(/C(N)=N/O)cc2)CC1 (stereo unspecified),u,15µM*,-30%,u,-29%,79%
CCOC(=O)C1(CCCc2ccccc2)CCN(C(=O)CCOC)CC1,0%,u,-10%,0,-7%,-9%
COC(=O)C1=CN(c2ccc(Oc3ccccc3)cc2)C(N)=C(C#N)C1c1ccc(-c2ccccc2)cc1 (stereo unspecified),u,u,-2%,-11,6%,-24%
COc1cccc(-n2c(SCC(=O)N3CCCc4ccccc43)nc3c([nH]c4ccccc43)c2=O)c1,u,u,x,x,x,-5%
COc1ccccc1C=NN=C(NN=Cc1ccccc1OC)NN=Cc1ccccc1OC,u,u,u,-82*,u,u
Cc1ccc(N=Nc2c(N)nn(-c3ccccc3)c2N)cc1,3.7µM*,4.6µM*,10µM*,0,9.2µM*,-14%
CC1COCCN1C(=O)C1CCN(c2nc3ccccc3o2)CC1 (stereo unspecified),x,x,x,x,x,33%
OC(C#CCN1CCCC1)(c1ccccc1)c1ccccc1,-6%,u,2%,0,4%,u
COc1ccc(C(CNCC(O)COc2c(C)ccc(C)c2C)N(C)C)cc1 (stereo unspecified),26µM*,12µM*,-19%,-8,-10%,u
O=C(NNC(=O)c1cc(Br)ccc1O)c1csc(N2CCOCC2)n1,u,21µM*,-24%,96,u,x
Cc1ccccc1NC(=O)c1ccc(N/N=C/c2ccccc2O)c([N+](=O)[O-])c1,8.2µM*,10µM*,-5%,1,-5%,94%
CCC(CC)C(=O)Nc1cccc2c1CCCC2,x,x,x,x,x,19%
O=C(c1cc(COc2ccc(F)cc2Cl)on1)N1C[C@H]2CC[C@H]1C2,u,u,-7%,i,2%,-9%
CCOc1ccccc1CN1CCN(Cc2c[nH]c3ccccc23)CC1CCO (stereo unspecified),9.2µM*,16µM*,-29%,-5,-25%,25%
COCCOc1ccc(C(=O)/C=C/c2cccc(O)c2)cc1OC,x,x,x,x,x,-23%
CCN1C(=O)[C@H]2[C@@H](c3ccc(-c4ccc5c(c4)OCO5)cc3)N3CCC[C@@]3(C(=O)OC)[C@H]2C1=O,u,12µM*,6%,-26,1%,-11%
